Consider ten compounds from PubChem BioAssay (Tox21).

Unmarked numbers belong to inactive results. Records with an inconclusive call do not appear. The source made the active and inactive calls. Unless noted, the call rests on the fitted dose curve; in most records, active means well fitted curve in the direction sought with a large enough effect in the repeat runs; inconclusive means weak or mixed curves; inactive means no such curve, though single readings can be large; an effect the other way counts as inactive or inconclusive.

Assay [1] in a line: A CellTox Green Cytotoxicity Assay to monitor cytotoxicity in HepG2 cells - 16 hour (AID 1224876). Further: nearly all actives have a fitted effect of over 45% in size. Further: potency means the concentration at half of the fitted maximal effect. An outline of the steps:
(§1)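 Cytotoxicity was tracked as dead-cell DNA fluorescence in HepG2 cells treated with test compounds at 37 C; each time-point value comes from one kinetic series spanning 0, 8, 16, 24, 32 and 40 h.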

A short description of assay [2]: qHTS RealTime-Glo MT Cell Viability Assay in HepG2 cells - 32 hour (AID 1224877). Further: nearly all actives have a fitted effect of over 55% in size. A digest of the protocol:
(§2)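 Tox21 10K library screened in qHTS format on HepG2 cells carrying RealTime-Glo reagents. Compounds were added after a 5 h preincubation, and the luminescent signal from continuous culture was measured repeatedly during 40 h treatment.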

The nature of assay [3]: A CellTox Green Cytotoxicity Assay to monitor cytotoxicity in HepG2 cells - 24 hour (AID 1224878). Further: nearly all actives have a fitted effect of over 45% in size. Further: potency means the concentration at half of the fitted maximal effect. A digest of the protocol: as §1
Assay [4] can be described thus: qHTS RealTime-Glo MT Cell Viability Assay in HEK293 cells - 0 hour (AID 1224880). Further: top concentration of the series differs between compounds; nearly all actives have a fitted effect of over 45% in size. A digest of the protocol:
(§3)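 Kinetic, non-lysing viability readout. Seed HEK293 (600/well) with reagent, incubate 5 h at 37 C/5% CO2, pin 23 nL compound in DMSO, incubate at 37 C, read luminescence at 0, 8, 16, 24, 32, 40 h.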

Assay [5] in a line: A CellTox Green Cytotoxicity Assay to monitor cytotoxicity in HEK293 cells - 32 hour (AID 1224881). Further: nearly all actives have a fitted effect of over 40% in size. Further: potency means the concentration at half of the fitted maximal effect. An outline of the steps: (§4)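 Real-time, in one plate: 600 HEK293 cells/well with dead-cell DNA dye, pinned compound after 5 h, 37 C incubation over 40 h; viable cells give no appreciable fluorescence.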
Assay [6] in a line: A CellTox Green Cytotoxicity Assay to monitor cytotoxicity in HepG2 cells - 0 hour (AID 1224882). Further: nearly all actives have a fitted effect of over 35% in size. Further: potency means the concentration at half of the fitted maximal effect. A digest of the protocol:
as §1

Assay [7] can be described thus: A CellTox Green Cytotoxicity Assay to monitor cytotoxicity in HEK293 cells - 8 hour (AID 1224884). Further: nearly all actives have a fitted effect of over 35% in size. Further: potency means the concentration at half of the fitted maximal effect. A digest of the protocol:
as §4

Assay [8] is described as follows: qHTS RealTime-Glo MT Cell Viability Assay in HepG2 cells - 16 hour (AID 1224885). Further: nearly all actives have a fitted effect of over 50% in size. A digest of the protocol:
as §2
In general terms: Quantitative high-throughput screening tests each substance at several concentrations.

The nature of assay [9]: qHTS RealTime-Glo MT Cell Viability Assay in HEK293 cells - 24 hour (AID 1224886). Further: top concentration of the series differs between compounds; nearly all actives have a fitted effect of over 50% in size. An outline of the steps: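 Luminescence generated by NanoLuc from substrate produced by living HEK293 cells served as the viability signal. Each value reflects the reading at its stated time point during continuous 40 h compound exposure at 37 C.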
Assay [10] is described as follows: qHTS RealTime-Glo MT Cell Viability Assay in HEK293 cells - 8 hour (AID 1224887). Further: top concentration of the series differs between compounds; nearly all actives have a fitted effect of over 50% in size. An outline of the steps: as §3
Assay [11] is described as follows: A CellTox Green Cytotoxicity Assay to monitor cytotoxicity in HEK293 cells - 16 hour (AID 1224888). Further: nearly all actives have a fitted effect of over 35% in size. Further: potency means the concentration at half of the fitted maximal effect. An outline of the steps:
as §4

Assay [12] in a line: qHTS RealTime-Glo MT Cell Viability Assay in HepG2 cells - 0 hour (AID 1224889). Further: nearly all actives have a fitted effect of over 50% in size. An outline of the steps: as §2
Assay [13] can be described thus: A CellTox Green Cytotoxicity Assay to monitor cytotoxicity in HepG2 cells - 8 hour (AID 1224890). Further: nearly all actives have a fitted effect of over 45% in size. Further: potency means the concentration at half of the fitted maximal effect. An outline of the steps: as §1
Assay [14] can be described thus: qHTS assay to identify small molecule antagonists of the estrogen receptor alpha (ER-alpha) signaling pathway using the BG1 cell line in the presence of 0.1 nM 17-beta-estradiol - cell viability counter screen (AID 1259241). Further: nearly all actives have a fitted effect of over 40% in size. Further: potency means the concentration at half of the fitted maximal effect. An outline of the steps: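 VM7Luc4E2, 4,000 cells/well, phenol red-free medium + 10% charcoal-stripped FBS; 24 hr plating; cpd + 0.1 nM E2 final, 22 hr 37C/5% CO2; CellTiter-Fluor 30 min, fluorescence.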

Assay [15] in a line: qHTS assay to identify small molecule antagonists of the androgen receptor (AR) signaling pathway using the MDA cell line in the presence of 0.5 nM R1881 - cell viability counter screen (AID 1259242). Further: nearly all actives have a fitted effect of over 45% in size. Further: potency means the concentration at half of the fitted maximal effect. A digest of the protocol: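 Cells seeded at 3,000/well and allowed 5 hr at 37C, 0% CO2 before compound transfer and R1881 (0.5 nM final) addition; 16 hr later, live-cell protease fluorescence indicated cytotoxicity.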

The target in assay [16] is Androgen receptor (Homo sapiens) (UniProt P10275). In words: qHTS assay to identify small molecule antagonists of the androgen receptor (AR) signaling pathway using the MDA cell line in the presence of 0.5 nM R1881 (AID 1259243). Further: nearly all actives have a fitted effect of over 50% in size. An outline of the steps:
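Luminescence from an AR/GR-responsive MMTV-luciferase construct in MDA-kb2 breast carcinoma cells, read 30 min after ONE-Glo, following 16 hr co-treatment with compounds and 0.5 nM R1881.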

A short description of assay [17]: A CellTox Green Cytotoxicity Assay to monitor cytotoxicity in HepG2 cells - 40 hour (AID 1224879). Further: nearly all actives have a fitted effect of over 40% in size. Further: potency means the concentration at half of the fitted maximal effect. An outline of the steps: as §1
The nature of assay [18]: A CellTox Green Cytotoxicity Assay to monitor cytotoxicity in HepG2 cells - 32 hour (AID 1224883). Further: nearly all actives have a fitted effect of over 50% in size. Further: potency means the concentration at half of the fitted maximal effect. A digest of the protocol:
as §1

Assay [19] concerns the target Estrogen receptor (Homo sapiens) (UniProt P03372). Kind of assay: qHTS assay to identify small molecule antagonists of the estrogen receptor alpha (ER-alpha) signaling pathway using the BG1 cell line in the presence of 0.1 nM 17-beta-estradiol (AID 1259244). Further: nearly all actives have a fitted effect of over 50% in size. A digest of the protocol:
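Luciferase signal from VM7Luc4E2 ERE-reporter cells, co-dosed with test compound and 0.1 nM final 17beta-estradiol for 22 h, read with ONE-Glo.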

A short description of assay [20]: qHTS assay to identify small molecule phospholipidosis (PLD) inducers (AID 1259344; active means well fitted curve in the direction sought with a large enough effect; an effect the other way counts as inactive or inconclusive). An outline of the steps: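 Image-based: LipidTOX Red pit count/intensity per well and per cell; HepG2, 24 h compound at 37 C, PFA fixation, Hoechst counterstain.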
On the % scale 0 is the no-effect control and ±100 the full control effect.

Estrogen receptor (Homo sapiens), sequence (P03372 whole entry, looked up): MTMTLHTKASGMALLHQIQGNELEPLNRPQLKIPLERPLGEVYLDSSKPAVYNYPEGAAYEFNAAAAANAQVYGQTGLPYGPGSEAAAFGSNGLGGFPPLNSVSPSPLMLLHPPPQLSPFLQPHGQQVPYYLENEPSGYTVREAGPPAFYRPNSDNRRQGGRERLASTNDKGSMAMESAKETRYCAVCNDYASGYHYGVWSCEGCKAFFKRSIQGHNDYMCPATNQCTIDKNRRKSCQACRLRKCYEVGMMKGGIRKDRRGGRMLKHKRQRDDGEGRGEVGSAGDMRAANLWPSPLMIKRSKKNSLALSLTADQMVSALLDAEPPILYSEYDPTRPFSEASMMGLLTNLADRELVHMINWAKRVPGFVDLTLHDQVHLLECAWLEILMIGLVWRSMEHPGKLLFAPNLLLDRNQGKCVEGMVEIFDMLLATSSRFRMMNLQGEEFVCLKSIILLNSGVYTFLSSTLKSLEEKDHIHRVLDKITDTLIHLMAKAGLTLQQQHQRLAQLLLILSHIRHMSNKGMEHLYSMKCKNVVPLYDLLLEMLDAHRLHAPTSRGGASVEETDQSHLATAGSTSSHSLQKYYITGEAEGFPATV
Androgen receptor (Homo sapiens), sequence (P10275 whole entry, looked up): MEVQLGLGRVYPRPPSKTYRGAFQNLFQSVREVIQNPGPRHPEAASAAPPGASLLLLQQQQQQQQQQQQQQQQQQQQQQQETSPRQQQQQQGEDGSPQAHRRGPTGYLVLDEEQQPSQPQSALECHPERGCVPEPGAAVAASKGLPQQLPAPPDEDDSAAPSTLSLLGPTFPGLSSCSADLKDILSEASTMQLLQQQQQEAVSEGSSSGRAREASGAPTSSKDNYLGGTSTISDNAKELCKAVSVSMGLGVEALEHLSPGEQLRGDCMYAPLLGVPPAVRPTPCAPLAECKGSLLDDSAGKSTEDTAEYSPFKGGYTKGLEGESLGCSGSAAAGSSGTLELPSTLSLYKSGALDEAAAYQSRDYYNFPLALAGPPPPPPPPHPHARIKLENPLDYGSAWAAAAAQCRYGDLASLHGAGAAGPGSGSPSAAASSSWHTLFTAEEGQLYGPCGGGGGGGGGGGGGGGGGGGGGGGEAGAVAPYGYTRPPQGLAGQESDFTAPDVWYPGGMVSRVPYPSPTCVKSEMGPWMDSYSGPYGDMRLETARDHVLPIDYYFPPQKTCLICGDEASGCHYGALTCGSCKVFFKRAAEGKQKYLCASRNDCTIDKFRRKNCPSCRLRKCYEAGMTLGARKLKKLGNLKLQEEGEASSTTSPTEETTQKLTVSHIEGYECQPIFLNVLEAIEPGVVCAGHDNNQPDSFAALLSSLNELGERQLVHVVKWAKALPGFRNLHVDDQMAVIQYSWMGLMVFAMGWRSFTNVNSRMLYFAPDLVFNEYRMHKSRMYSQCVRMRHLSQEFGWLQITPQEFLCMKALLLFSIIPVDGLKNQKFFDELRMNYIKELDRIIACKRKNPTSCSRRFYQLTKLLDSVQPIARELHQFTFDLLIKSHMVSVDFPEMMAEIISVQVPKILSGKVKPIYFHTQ

For `CCCCC(CC)CNC(=O)CC(C)OC(=O)CCC(=O)O` (stereo unspecified), the Potency in assay [1] is 23.9 µM (active); in assay [3] it was 26.8 µM (active); in assay [6] it was 26.8 µM (active); in assay [13], 26.8 µM (active). Also, the call in assay [2], in assay [4], in assay [8] and in assay [16] was inactive. Besides, the Potency result in assay [5], in assay [7], in assay [9], in assay [10], in assay [11] and in assay [12] was “inactive” each time. Besides, the Potency result in assay [14] and in assay [15] was “inactive” each time.

In the case of `CCC(CO)CO`, the Potency result in assay [1], in [3], in [17], in assay [5], in assay [6] and in assay [18] was “inactive” each time. Besides, the Potency entry in assay [7], in [9], in assay [10], in [11], in assay [12] and in assay [14] was “inactive” in each case. The Potency entry in assay [15] and in assay [19] was “inactive” each time. For the same compound, the outcome in assay [2] and in assay [8] was inactive.

For the compound `COc1ccc(N=Nc2cc(C)c(N=Nc3ccc(S(=O)(=O)O)cc3)cc2OC)cc1`, the Potency result in [1], in assay [3], in assay [17], in [5], in [6] and in assay [18] was “inactive” throughout. For the same compound, the Potency entry in assay [7], in assay [9], in [10], in assay [11] and in [13] was “inactive” each time. In addition, the outcome in [2] and in [8] was inactive. Moreover, the Potency in assay [14] was 68.6 µM (active); in assay [15] it was 48.6 µM (active).

Take `CC1=CC[C@H](CC=O)C1(C)C`: the Potency result in [1], in assay [3], in [17], in [5], in [6] and in assay [18] was “inactive” in each case. In addition, the Potency result in [7], in assay [10], in assay [11], in [12], in assay [13] and in assay [15] was “inactive” each time. Besides, the Potency result in [19] was “inactive”. The result in [2] and in assay [8] was inactive.

Regarding `O=C(O)c1c(Cl)ccc(Cl)c1Cl`, the Potency result in assay [1], in assay [3], in [17], in [5], in assay [6] and in assay [18] was “inactive” each time. Besides, the Potency result in assay [7], in assay [9], in [10], in [11], in assay [12] and in assay [13] was “inactive” throughout. Besides, the Potency entry in assay [14] and in assay [19] was “inactive” in each case. Also, the compound was classed as inactive in assay [2] and in [8].

For `O=C(/C=C/c1ccccc1)NCCO`, the Potency in assay [1] is 9.52 µM (active); in [3], 6.74 µM (active); in [17], 6.01 µM (active); in assay [5], 6.74 µM (active); in assay [6] it was 6.01 µM (active); in [18], 8.49 µM (active). The Potency in [7] is 9.52 µM (active); in assay [11], 8.49 µM (active). Further, the compound was called inactive in [2], in assay [8] and in assay [20]. Further, the Potency result in assay [9], in assay [10], in [12], in assay [14], in assay [15] and in assay [19] was “inactive” throughout.

`Nc1ccc(S(=O)(=O)Nc2ccccn2)cc1`: the Potency result in [1], in assay [3], in assay [17], in [5], in assay [6] and in assay [18] was “inactive” in each case. In addition, the Potency result in [7], in assay [10], in assay [11], in assay [12], in [13] and in [15] was “inactive” throughout. Moreover, in assay [19], the Potency result was “inactive”. Besides, the compound was classed as inactive in [2], in assay [8], in [16] and in assay [20].

Consider `CCCCC(C)C(=O)O` (stereo unspecified), for which the compound was classed as inactive in [4] and in [8]. Moreover, the Potency result in assay [5], in assay [7], in [9], in assay [10], in assay [11] and in [14] was “inactive” throughout. In [15], the Potency entry is “inactive”.

Take `Cc1ccccc1C(=O)N1CC/C(=N\OS(=O)(=O)O)c2ccc(Cl)cc21`: the result in [2], in assay [4] and in [8] was inactive. Also, the results for the Potency in [3] and in assay [17] were 26.8 µM (active) and 23.9 µM (active), respectively. In addition, the Potency result in [5], in assay [7], in [9], in assay [10], in assay [11] and in assay [12] was “inactive” throughout. The Potency result in assay [14], in assay [15] and in [19] was “inactive” throughout. Besides, the PLD induction in [20] is -2.19% [at 7.66 µM].

Take `CC(=O)Nc1ncc([N+](=O)[O-])s1`: the compound was called inactive in [2], in assay [4], in assay [8] and in assay [20]. Further, the Potency entry in [3], in [17], in assay [5], in [18], in assay [7] and in assay [9] was “inactive” in each case. Moreover, the Potency entry in assay [10], in assay [11], in [12], in assay [15] and in assay [19] was “inactive” in each case.
